The nature of assay [1]: P. berghei load reduction in hepatocytes – cell-based, HepG2, luciferase luminescence, HepG2 viability, primary screen (AID 624349; in the data active = parasite load remaining mostly below about 12%, no sharp cut-off; inactive = mostly above about 10%;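 note: 100% = mean of DMSO negative control wells on the same plate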). The conditions noted are these: P. berghei liver stage in HepG2, luciferase luminescence, concentration not given here; parasite load remaining: stronger effect = lower value; viability: measured here: HepG2 viability without parasites.
Assay [2] is described as follows: EMT-state selective cytotoxicity in co-culture – imaging, PC-3E GFP, TEM4-18 mCherry, primary screen (AID 1345086;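 active = compounds killing one labelled cell type while sparing the other, by normalised counts and ratio limits, not self-fluorescent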;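 for all read-outs here: cells exposed to compound for 72 h before imaging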;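 for red/green cell ratio (normalised): normalised mesenchymal count divided by normalised epithelial count so high means epithelial killing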). The settings on record: PC-3E GFP / TEM4-18 mCherry co-culture, imaging cell counts, at 1 µM; for red/green cell ratio (normalised): actives lie on both sides.
Assay [3] concerns Aerobactin synthetase IucA (Klebsiella pneumoniae hvKP1). Description: IucA enzyme inhibition, primary screen, biochemical, Spectrum library (AID 1346200).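 Note: 100% = wells without compound and 0% = wells lacking enzyme.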 The conditions noted are these: malachite green pyrophosphate, A620, at 8 µM, stronger effect = lower value.
Assay [4] can be described thus: viability loss with induced miR-34 in A549 – imaging, A549 dox-inducible miR-34, nuclei and caspase counts, primary screen (AID 1347080;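 active = compounds whose cell count with miR-34 switched on is under 0.7 times the count with it off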). The conditions noted are these: A549 miR-34 inducible, Hoechst nuclei count, 48 h.
In assay [5] the target is Mitogen-activated protein kinase 7 (Homo sapiens) (UniProt Q13164). The assay is described as follows: Gal4-ERK5 driven luciferase induction – cell-based, HTS, primary screen (AID 1508626;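 active = luciferase signal above three times the same-plate solvent-only control wells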;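 note: luciferase driven by Gal4-ERK5 fusion binding five Gal4 sites before minimal TATA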). The settings on record: HeLa Gal4-ERK5 transactivation, 18 h, at 5 µM, stronger effect = higher value.
Assay [6] in a line: MELAS cybrid and Rieske KO viability enhancers – cell-based, MELAS cybrids, Rieske KO mouse fibroblasts, CellTiter-Glo, primary screen (AID 1508586;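 active = mean z-score across replicates of 1.96 or higher in either the MELAS or the Rieske mutant cell line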;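 note: z relative to plate mean and SD of compound and empty wells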). The conditions noted are these: low glucose. On the technique in general: ATP-based viability assays read luminescence as a measure of living cells.
A short description of assay [7]: galactose survival enhancers in mitochondrial complex I cybrids – cell-based, galactose medium, ATP luminescence, primary screen (AID 1645843;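 active = z-score of at least 1.8 in each of two replicates, scored against plate mean and spread of sample wells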;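 note: positive z means more ATP and so rescue of galactose-driven cybrid death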). The conditions noted are these: complex I mutant cybrid cells, 72 h, stronger effect = higher value.
Assay [8] is described as follows: compounds altering circadian rhythm period length – cell-based, LOPAC library, luminescence reporter (AID 2774).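 Note: values are relative to mean of DMSO wells on each plate.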 The settings on record: circadian reporter cells, at 7 µM, actives lie on both sides.
Assay [9] in a line: compounds altering viability of human ES cells (AID 493140).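 Note: cells exposed to compounds for four days before counting.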 The settings on record: human embryonic stem cell survival screen; stronger effect = higher value.
For assay [10], the system named is Hepatitis C virus NS3 helicase. Description: blockers of NS3h binding to ssDNA – biochemical, fluorescence polarization, LOPAC1280 library, primary screen (AID 687035; in the data active = inhibition above about 37%). The settings on record: Purified HCV NS3 helicase, Cy5-dT15 ssDNA binding fluorescence polarization; stronger effect = higher value; concentration not given here. (Polarisation of emitted light reports the rotation of a fluorescent probe.)

Assay [11] in a line: compounds altering Cy5-DNA-NS3h complex signal – biochemical, LOPAC1280, artefact control for HCV NS3 helicase inhibitor project (AID 687037). The conditions noted are these: Cy5-DNA-NS3h complex fluorescence interference counterscreen.
Assay [12] relates to Aerobactin synthetase IucA (Klebsiella pneumoniae, hypervirulent). The assay is described as follows: biochemical IucA inhibition screen of LOPAC library by absorbance (AID 1346212).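 Note: 100% = no compound wells and 0% = no enzyme wells.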 The conditions noted are these: IucA enzyme assay, absorbance (OD) readout; stronger effect = lower value;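 tested at 8 µM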.
Assay [13] is described as follows: blockers of cellular phospholipid synthesis – cell-based, LOPAC library, screen 4, primary screen (AID 1347384). The settings on record: animal cells, phospholipid biosynthesis inhibition screen; at 10 µM.
Assay [14] in a line: yeast 75Q aggregation reduction – 75Q-TubU reporter (AID 1593). The settings on record: Yeast 75Q polyglutamine aggregation reporter.
Assay [15] in a line: restoration of touch response, mutant HTT neurons – whole organism, C. elegans mechanosensory neurons, N-terminal huntingtin (AID 1599). The settings on record: C. elegans polyQ-huntingtin mechanosensory neurons, stronger effect = higher value.
Assay [16] can be described thus: blockers of cytochrome c efflux from mitochondria – biochemical, purified mitochondria (AID 1603).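 Note: mouse liver mitochondria challenged with calcium chloride; signal normalized to the plate average as 100%.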 The conditions noted are these: stronger effect = lower value.
Assay [17] can be described thus: polyglutamine aggregate formation blockers (AID 1604). The conditions noted are these: polyglutamine-induced protein aggregation inhibition assay; stronger effect = higher value; tested at 2.5 µM.
Assay [18] in a line: glutamate transport activators, MN-1 cells, MN-1 cell line (AID 1612).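 Note: tested at 1 µM final; 0% = mean of DMSO vehicle wells on each plate; positive means more glutamate uptake than control and negative means less.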 The settings on record: MN-1 motor neuron cells, stronger effect = higher value.
The nature of assay [19]: 75Q-TubH aggregate inhibition, S. cerevisiae, yeast (AID 1616). The settings on record: S. cerevisiae 75Q-TubH polyglutamine aggregation suppression; stronger effect = higher value.
Where [20] appears, read: measured here: epithelial PC-3E GFP cell survival.
The mark [21] stands for this setting: measured here: mesenchymal TEM4-18 mCherry cell survival.
Where [22] appears, read: measured here: relative caspase fold change +Dox/-Dox.
Setting [23] is: measured here: total cells with miR-34 induction, stronger effect = lower value.
Setting [24] is: measured here: total cells without miR-34 induction.

Each structure is given as a SMILES string. Several values for one entry are separate records, joined by “and”; a condition that tells them apart may be missing. Equal entries are not always repeated. For some of these results: Measured potencies and affinities stand elsewhere. Activity calls are given as the source filed them. Unless noted, the rule behind the calls is not given here.

The text below walks through data of PubChem BioAssay.

Sequence of Mitogen-activated protein kinase 7 (Homo sapiens) (Q13164 whole entry, looked up, the tested form may be a part): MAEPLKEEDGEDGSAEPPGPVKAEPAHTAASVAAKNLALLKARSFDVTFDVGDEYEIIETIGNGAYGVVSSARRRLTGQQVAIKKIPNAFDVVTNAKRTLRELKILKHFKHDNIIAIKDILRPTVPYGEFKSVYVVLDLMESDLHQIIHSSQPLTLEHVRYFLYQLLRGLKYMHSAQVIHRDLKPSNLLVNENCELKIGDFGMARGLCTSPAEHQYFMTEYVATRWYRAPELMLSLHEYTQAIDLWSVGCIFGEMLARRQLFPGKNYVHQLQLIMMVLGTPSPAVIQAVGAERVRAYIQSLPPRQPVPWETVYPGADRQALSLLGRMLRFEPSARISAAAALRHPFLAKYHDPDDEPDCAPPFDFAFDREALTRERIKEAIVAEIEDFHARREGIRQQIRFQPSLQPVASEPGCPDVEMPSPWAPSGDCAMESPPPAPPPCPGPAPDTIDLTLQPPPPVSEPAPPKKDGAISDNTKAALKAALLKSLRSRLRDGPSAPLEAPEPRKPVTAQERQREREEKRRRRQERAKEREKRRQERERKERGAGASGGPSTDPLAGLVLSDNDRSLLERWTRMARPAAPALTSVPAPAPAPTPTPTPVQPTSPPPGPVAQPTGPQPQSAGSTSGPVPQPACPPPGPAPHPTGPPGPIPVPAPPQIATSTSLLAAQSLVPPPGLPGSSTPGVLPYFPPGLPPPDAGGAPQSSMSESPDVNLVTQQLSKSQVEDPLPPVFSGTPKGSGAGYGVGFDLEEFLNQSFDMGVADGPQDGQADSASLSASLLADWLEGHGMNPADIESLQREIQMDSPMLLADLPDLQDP

One may read the viability as a read-out of living cells in per cent, often relative to untreated cells. On to `C[C@@H]1O[C@@H](O[C@H]2CC[C@]3(C=O)C4CC[C@]5(C)[C@@H](C6=CC(=O)OC6)CC[C@]5(O)C4CC[C@]3(O)C2)[C@H](O)[C@H](O)[C@H]1O` (stereo not given in full), for which, in [1], the parasite load remaining is 3.9% (inactive) and the viability turned out to be 51%. The red/green cell ratio (normalised) in assay [2] is 0.21 (inactive). In [2] (setting [20]), this molecule returned a normalised cell number of 0.1. Besides, the normalised cell number in assay [2] (setting [21]) worked out at 0.02. In addition, the activity remaining in [3] was 95.5% (inactive).

As to `C=CCN=C=S`, the red/green cell ratio (normalised) in [2] is 0.88 (inactive). Moreover, the normalised cell number in assay [2] (setting [20]) worked out at 1.07; in assay [2] (setting [21]), 0.93. Further, the fold change in assay [4] (stronger effect = lower value) was 1.01 (inactive); in assay [4] (setting [22]), 0.842. Further, the cell count amounted to 7390 in assay [4] (setting [23]) and 7280 in assay [4] (setting [24]).

Consider `CC[C@@]1(O)C[C@H](O[C@H]2C[C@H](N(C)C)[C@H](O)[C@H](C)O2)c2c(cc3c(c2O)C(=O)c2c(O)ccc(O)c2C3=O)[C@H]1C(=O)OC`, for which the red/green cell ratio (normalised) in [2] was 0.85 (inactive). The normalised cell number came to 1.07 in [2] (setting [20]) and 0.9 in assay [2] (setting [21]). In assay [3], the activity remaining is 96.8% (inactive). For the same molecule, in assay [5], the luciferase signal was 32 AU (inactive).

Regarding `C#CCN(C)C(C)Cc1ccccc1` (stereo not given), the parasite load remaining in assay [1] is 54.6% (inactive) and 61.7% (inactive). For the same molecule, the viability in [1] was 101% and 170%. Also, the red/green cell ratio (normalised) in assay [2] was 1.02 (inactive). In addition, the normalised cell number in assay [2] (setting [20]) was 1.06; in assay [2] (setting [21]), 1.07. The fold change was 0.923 (inactive) and 0.946 (inactive) and 0.891 (inactive) in assay [4] (stronger effect = lower value); 2.5 and 4.7 and 1.31 in assay [4] (setting [22]). Moreover, the cell count in assay [4] (setting [23]) is 9410 and 12100 and 9880; in assay [4] (setting [24]) it was 10200 and 12800 and 11100. Besides, the z-score in assay [6] (MELAS cybrid survival, CellTiter-Glo 48 h, stronger effect = higher value) is -0.242 (inactive); in assay [6] (Rieske KO mouse fibroblast survival, CellTiter-Glo 72 h), -0.831; in [7], 0.995 (inactive) and 0.67 (inactive).

One may read the inhibition as the drop in the measured response relative to a control, in per cent. One may read the remaining activity as the signal under treatment as a percentage of the control signal. Turning to `CS(=N)(=O)CC[C@H](N)C(=O)O` (stereo not given in full), in assay [8], the period change is -0.08 h (inactive). Moreover, the survival in assay [9] was 9.75 (inactive). Further, in assay [1], the parasite load remaining was 18.6% (inactive) and 51.3% (inactive). For the same molecule, the viability in assay [1] is 102% and 77.3%. Besides, the inhibition in [10] is -3% (inactive). Further, the fluorescence ratio (interference) in assay [11] was 1 (inactive). Moreover, the red/green cell ratio (normalised) in [2] was 0.94 (inactive). Also, the normalised cell number in assay [2] (setting [20]) was determined as 1.08; in assay [2] (setting [21]), 1.02. Further, in assay [12], the remaining activity is 115% (inactive). In addition, the fold change is 1.04 (inactive) and 0.811 (inactive) in [4] (stronger effect = lower value); 0.701 and 1.11 in assay [4] (setting [22]). Besides, the cell count was 10400 and 8780 in assay [4] (setting [23]); 9920 and 10800 in assay [4] (setting [24]). The molecule was classed as inactive in [13]. For the same molecule, in [7], the z-score is 0.45 (inactive).

For the molecule `O=c1[nH]c(=O)n(Cl)c(=O)n1Cl`, the red/green cell ratio (normalised) in assay [2] was 1.21 (inactive). Further, the normalised cell number in assay [2] (setting [20]) worked out at 0.87; in assay [2] (setting [21]) it was 1.05. The fold change was 0.959 (inactive) in [4] (stronger effect = lower value) and 0.94 in assay [4] (setting [22]). Besides, the figures for the cell count in [4] (setting [23]) and in assay [4] (setting [24]) were 8550 and 8920, respectively.

As to `Cc1cc(OC(=O)N2CCCCC2)c(C(C)C)cc1[N+](C)(C)C`, in assay [2] (counts scaled to control wells, 1 = unselective), the red/green cell ratio (normalised) is 0.97 (inactive). Besides, the normalised cell number was found to be 1.16 in [2] (setting [20]) and 1.13 in [2] (setting [21]). Besides, the activity remaining in assay [3] was 125% (inactive). Besides, the luciferase signal in assay [5] was 48 AU (inactive).

`CC[C@H]1CN2CCC1C[C@@H]2[C@@H](O)c1ccnc2ccc(OC)cc12` (stereo not given in full) gave a score in [14] of 1.22. Also, the rescue above control in assay [15] is -8.65. Moreover, the cytochrome c release ratio in assay [16] was found to be 0.67. The molecule further displayed an inhibition of aggregation in [17] of 32.5%. Also, the glutamate uptake change in assay [18] came out at 1.44%. Besides, the aggregation suppression score in [19] turned out to be 1.35. For the same molecule, in [1], the parasite load remaining is 20% (inactive) and the viability stood at 79.3%. The red/green cell ratio (normalised) in [2] is 0.99 (inactive). The molecule further registered a normalised cell number in [2] (setting [20]) of 1.01. Also, the normalised cell number in [2] (setting [21]) came out at 1. Besides, the activity remaining in assay [3] is 117% (inactive).
